Calls of active or inactive are those of the source. Rule for the calls: active = hit-call score of the fitted dose curve at least 0.9, where 1 is the maximum; inactive = score below 0.9.
Test: ATG_PXRE_CIS: Attagene CIS-FACTORIAL HepG2 Assay for human Pregnane X Receptor Element (PXRE) (AID 2282957)
Conditions: HepG2 Attagene CIS-FACTORIAL PXRE reporter, mRNA; actives raise or lower the signal
Summary of the method: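 After a 24 h chemical incubation, total RNA from transfected HepG2 cells was reverse-transcribed and reporter cDNA amplified, FAM-labeled, HpaI-digested and sized by capillary electrophoresis. DMSO served as baseline for bidirectional curve fitting.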

SMILES	AC50	outcome
Cn1cc(-c2ccccc2)c(=O)c(-c2cccc(C(F)(F)F)c2)c1	4.31 µM (active)	
O=C(N[C@H](c1ccccc1)[C@@H]1CN2CCC1CC2)c1c(Cl)ccc(C(F)(F)F)c1Cl	0.458 µM (active)	
N#CC(Br)Br		inactive
COC(=O)c1ccccc1N	100 µM (active)	
CN(C)c1ccc(C(=O)c2ccc(N(C)C)cc2)cc1	3.72 µM (active)	
ClCCOCCCl		inactive
CC(C)(C)OOC(=O)c1ccccc1	100 µM (active)	
CCN(CC)N=O		inactive
Nc1ccc(Oc2ccc(N)cc2)cc1		inactive
Nc1cc(Cl)cc(C(=O)O)c1Cl	65 µM (active)	
CN(C)C(=O)Nc1ccc(Cl)cc1		inactive
c1ccc(C2CO2)cc1 (configuration not stated)	34.8 µM (active)	
CCC12COCN1COC2		inactive
CC(C)(O)c1cnn2c(-c3ccc(F)c(-c4c(F)cccc4C#N)c3)cnc2n1	0.137 µM (active)	
Clc1ccc(C(c2ccc(Cl)cc2)C(Cl)(Cl)Cl)cc1	4.13 µM (active)	
CCN(CC)CCO		inactive
CC(C)(C)C(O)(CCc1ccc(Cl)cc1)Cn1cncn1 (configuration not stated)	2.45 µM (active)	
CCCCCCCCCCCCCN1CC(C)OC(C)C1 (configuration not stated)	8 µM (active)	
ClC1=C(Cl)C2(Cl)C3C(Cl)C=CC3C1(Cl)C2(Cl)Cl (configuration not stated)	7.47 µM (active)	
C[N+](C)(C)CC1CO1 (configuration not stated)		inactive
CO[C@@H]1[C@H](OC(=O)NC(=O)CCl)CC[C@]2(CO2)[C@H]1[C@@]1(C)O[C@@H]1CC=C(C)C	0.293 µM (active)	
CCCCOC(=O)c1ccccc1C(=O)OCc1ccccc1	27.1 µM (active)	
O=C(Nc1ccccc1)c1ccccc1I	6.15 µM (active)	
Oc1ccccc1Cl		inactive
Clc1ccccc1Cl		inactive
Clc1ccc(Cl)c(Cl)c1	58.4 µM (active)	
CNC(=O)Oc1cccc2c1OC(C)(C)C2	17.1 µM (active)	
N#CC(Br)(Br)C(N)=O	100 µM (active)	

Test: ATG_PPRE_CIS: Attagene CIS-FACTORIAL HepG2 Assay for human Peroxisome Proliferator-activated Response Element (PPRE) (AID 2282958)
Conditions: HepG2 PPRE cis-element reporter, Attagene transcription factor profiling; actives raise or lower the signal
Summary of the method: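 Multiplexed reporter transcription units under cis-regulatory promoters were transfected into HepG2 cells to capture endogenous factor activity. A 24 h incubation preceded RNA isolation and fluorescent RT-PCR fragment analysis.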

SMILES	outcome
Cn1cc(-c2ccccc2)c(=O)c(-c2cccc(C(F)(F)F)c2)c1	inactive
O=C(N[C@H](c1ccccc1)[C@@H]1CN2CCC1CC2)c1c(Cl)ccc(C(F)(F)F)c1Cl	inactive
N#CC(Br)Br	inactive
COC(=O)c1ccccc1N	inactive
CN(C)c1ccc(C(=O)c2ccc(N(C)C)cc2)cc1	inactive
ClCCOCCCl	inactive
CC(C)(C)OOC(=O)c1ccccc1	inactive
CCN(CC)N=O	inactive
Nc1ccc(Oc2ccc(N)cc2)cc1	inactive
Nc1cc(Cl)cc(C(=O)O)c1Cl	inactive
CN(C)C(=O)Nc1ccc(Cl)cc1	inactive
c1ccc(C2CO2)cc1 (configuration not stated)	inactive
CCC12COCN1COC2	inactive
CC(C)(O)c1cnn2c(-c3ccc(F)c(-c4c(F)cccc4C#N)c3)cnc2n1	inactive
Clc1ccc(C(c2ccc(Cl)cc2)C(Cl)(Cl)Cl)cc1	inactive
CCN(CC)CCO	inactive
CC(C)(C)C(O)(CCc1ccc(Cl)cc1)Cn1cncn1 (configuration not stated)	inactive
CCCCCCCCCCCCCN1CC(C)OC(C)C1 (configuration not stated)	inactive
ClC1=C(Cl)C2(Cl)C3C(Cl)C=CC3C1(Cl)C2(Cl)Cl (configuration not stated)	inactive
C[N+](C)(C)CC1CO1 (configuration not stated)	inactive
CO[C@@H]1[C@H](OC(=O)NC(=O)CCl)CC[C@]2(CO2)[C@H]1[C@@]1(C)O[C@@H]1CC=C(C)C	inactive
CCCCOC(=O)c1ccccc1C(=O)OCc1ccccc1	inactive
O=C(Nc1ccccc1)c1ccccc1I	inactive
Oc1ccccc1Cl	inactive
Clc1ccccc1Cl	inactive
Clc1ccc(Cl)c(Cl)c1	inactive
CNC(=O)Oc1cccc2c1OC(C)(C)C2	inactive
N#CC(Br)(Br)C(N)=O	inactive

Test: ATG_RORE_CIS: Attagene CIS-FACTORIAL HepG2 Assay for human RAR-related Orphan Receptor Element (RORE) (AID 2282959)
Conditions: HepG2 Attagene cis-factorial RORE reporter, mRNA; actives raise or lower the signal
Summary of the method: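 Fluorescence intensity of reporter-specific cDNA fragments, separated by capillary electrophoresis, gives the signal. Source: HepG2 liver cells transiently transfected with cis-element reporters and exposed 24 h; DMSO-normalized bidirectional fit.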

SMILES	outcome
Cn1cc(-c2ccccc2)c(=O)c(-c2cccc(C(F)(F)F)c2)c1	inactive
O=C(N[C@H](c1ccccc1)[C@@H]1CN2CCC1CC2)c1c(Cl)ccc(C(F)(F)F)c1Cl	inactive
N#CC(Br)Br	inactive
COC(=O)c1ccccc1N	inactive
CN(C)c1ccc(C(=O)c2ccc(N(C)C)cc2)cc1	inactive
ClCCOCCCl	inactive
CC(C)(C)OOC(=O)c1ccccc1	inactive
CCN(CC)N=O	inactive
Nc1ccc(Oc2ccc(N)cc2)cc1	inactive
Nc1cc(Cl)cc(C(=O)O)c1Cl	inactive
CN(C)C(=O)Nc1ccc(Cl)cc1	inactive
c1ccc(C2CO2)cc1 (configuration not stated)	inactive
CCC12COCN1COC2	inactive
CC(C)(O)c1cnn2c(-c3ccc(F)c(-c4c(F)cccc4C#N)c3)cnc2n1	inactive
Clc1ccc(C(c2ccc(Cl)cc2)C(Cl)(Cl)Cl)cc1	inactive
CCN(CC)CCO	inactive
CC(C)(C)C(O)(CCc1ccc(Cl)cc1)Cn1cncn1 (configuration not stated)	inactive
CCCCCCCCCCCCCN1CC(C)OC(C)C1 (configuration not stated)	inactive
ClC1=C(Cl)C2(Cl)C3C(Cl)C=CC3C1(Cl)C2(Cl)Cl (configuration not stated)	inactive
C[N+](C)(C)CC1CO1 (configuration not stated)	inactive
CO[C@@H]1[C@H](OC(=O)NC(=O)CCl)CC[C@]2(CO2)[C@H]1[C@@]1(C)O[C@@H]1CC=C(C)C	inactive
CCCCOC(=O)c1ccccc1C(=O)OCc1ccccc1	inactive
O=C(Nc1ccccc1)c1ccccc1I	inactive
Clc1ccccc1Cl	inactive
Clc1ccc(Cl)c(Cl)c1	inactive
N#CC(Br)(Br)C(N)=O	inactive

— PubChem BioAssay (EPA / NIEHS)
